The text below walks through data of PubChem BioAssay (NCATS).

Values without a mark were called inactive. Results filed as inconclusive are left out. The source made the active and inactive calls. Unless noted, calls follow the shape of the dose curve; as a rule, active = well fitted curve in the direction sought with a large enough effect; inconclusive = small, poorly fitted or top-dose-only effect, or another doubt; inactive = no such curve, though single readings can be large; an effect the other way counts as inactive or inconclusive.

The target of assay [1] is Cytochrome P450 1A2 (Homo sapiens) (UniProt P05177). The assay can be described thus: p450-cyp1a2 (AID 410; calls by dose curve; also: potency is read from the fitted curve at half-maximal effect). Put shortly:
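O-Demethylation of luciferin 6' methyl ether by human CYP1A2 is monitored as luciferase luminescence. Substrate sits at Km (100uM); enzyme is 20nM. Values are scaled to 57 uM furafylline as maximal inhibition.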

Assay [2] addresses Glucocorticoid receptor (Homo sapiens) (UniProt P04150). The assay can be described thus: GR-GFP Redistribution (AID 450;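 active = compounds whose dose series gives a full or clear partial fitted curve of increased nuclear translocation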; also: potency is read from the fitted curve at half-maximal effect). The settings on record: U2OS GR-GFP nuclear translocation, laser cytometry, 2 h.
Assay [3] has the same target. The assay can be described thus: GR-EFC Redistribution (AID 451; calls by dose curve; also: potency is read from the fitted curve at half-maximal effect). As to conditions: CHO-K1 GR-EFC translocation, beta-gal luminescence, 2 h. In short, it runs like this:
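CHO-K1 cells stably expressing nuclear-localized β-gal enzyme acceptor and GR fused C-terminally to the enzyme donor fragment; ligand-driven nuclear translocation restores β-gal by complementation. Compounds titrated up to 46 uM final, 2 h at 37 °C; luminescence read.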

Assay [4] concerns the target Cytochrome P450 3A4 (Homo sapiens) (UniProt P08684). The assay can be described thus: qHTS Assay for Activators of Cytochrome P450 3A4 (AID 885). Also: nearly all actives have a fitted effect of over 65% in size. Put shortly: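 CYP3A4 activity: Luciferin-PPXE O-dealkylation, 25uM substrate, 200mM KPO4, RT throughout. Read-out is luciferase luminescence; higher values reflect activation.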
(Quantitative high-throughput screening tests each substance at several concentrations.)

A short description of assay [5]: Primary qHTS for small molecule stabilizers of the endoplasmic reticulum resident proteome: Secreted ER Calcium Modulated Protein (SERCaMP) assay (AID 1508630). Also: % is scaled to controls: 0 for no effect and ±100 for the full control effect. Put shortly: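 The SH-SY5Y reporter protocol was run at 3 concentrations up to 38.3 uM (primary) or 11 concentrations (follow-up): 16 h compound, 100 nM thapsigargin for 4 h, then extracellular luciferase luminescence.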

Assay [6] addresses Rap guanine nucleotide exchange factor 3 (Homo sapiens) (UniProt O95398). The assay can be described thus: Confirmatory qHTS for antagonist of cAMP-regulated guanine nucleotide exchange factor 3 (EPAC1) (AID 1645880).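 Also: plate controls were DMSO only for no effect and full effect of the ATA control for full effect; nearly all actives have a fitted effect of over 55% in size.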 Put shortly: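 Released BODIPY-GDP fluoresces less than Rap1-bound BODIPY-GDP; the signal is followed at 480/540 nm at 5-min intervals over 30 min, after 5 min at room temperature. Reactions contain 100 nM EPAC1, 250 nM RAP1B-BODIPY-GDP and 50 uM GDP; results are normalized to ATA and DMSO.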

Assay [7] has the same target. The assay can be described thus: Confirmatory qHTS for agonist of cAMP-regulated guanine nucleotide exchange factor 3 (EPAC1) (AID 1645881).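 Also: EPAC1 catalysed release of BODIPY-GDP from Rap1B seen as fluorescence loss; 100% = effect of cAMP agonist control; nearly all actives have a fitted effect of over 75% in size.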
In assay [8] the target is Lysosomal acid glucosylceramidase (Homo sapiens) (UniProt P04062). Put plainly: Glucocerebrosidase-p2 (AID 348; in the data active = potency below about 10 µM; also: potency is read from the fitted curve at half-maximal effect). The settings on record: purified GBA, blue fluorogenic substrate, 40 min. In short, it runs like this: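 Normal human glucocerebrosidase (0.2 nM) with blue fluorogenic substrate (80 uM final) in citrate/phosphate pH 5.9 with 10mM sodium taurocholate, 0.01% tween-20; 40 min RT, NaOH/glycine stop; fluorescence Ex 365/Em 440; AC50 from a titration from 0.6 nM upwards.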

Assay [9] is described as follows: NFAT Signaling Pathway (AID 444; active = well fitted curve in either direction with a large enough effect, not every such curve was filed as active;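 also: carbachol stimulus at about its EC50 of 1 µM final; % is scaled to controls: 0 for no effect and ±100 for the full control effect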). As to conditions: Jurkat NFAT-bla M1, carbachol, beta-lactamase ratio, 5 h; at 7.69 µM (top of the series) unless noted. Put shortly:
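Jurkat cells carrying an NFAT-driven β-lactamase reporter and co-transfected muscarinic M1 receptor were treated with compound plus carbachol (1 uM final, an EC50 level) for 5 h at 37 °C. CCF4 loading followed for 1 h at RT; 460/530 nm ratio gave %activity.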

Assay [10] can be described thus: Stat Signaling Pathway (AID 446; active = well fitted curve in either direction with a large enough effect, not every such curve was filed as active;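 also: ME-180 cervical cancer cells given 40 pM IL-6 alongside compound; SIE-controlled beta-lactamase reporter measured as 460/530 nm FRET emission ratio; % is scaled to controls: 0 for no effect and ±100 for the full control effect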). As to conditions: ME-180 SIE beta-lactamase reporter, IL-6 stimulated, 5 h; at 7.69 µM (top of the series) unless noted. In short, it runs like this:
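Compound effects on IL-6-induced STAT reporter activity were measured in ME-180 cells. After overnight culture, cells were co-treated with 40 pM IL-6 for 5 hrs before beta-lactamase substrate loading at room temperature.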

Assay [11] has as its target Mitogen-activated protein kinase 10 (Mus musculus) (UniProt Q61831). Put plainly: JNK3 AlphaScreen Assay (AID 530; active = well fitted curve in either direction with a large enough effect, not every such curve was filed as active;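 also: kinase came from lysate of stimulated human HepG2 cells; signal reports phosphorylation of biotinylated GST-cJun 1-79 at Ser73 with 10 µM ATP; % is scaled to controls: 0 for no effect and ±100 for the full control effect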). Put shortly: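 Phosphorylation of biotinylated GST-cJun(1-79) at Ser73 is measured by AlphaScreen proximity luminescence. Enzyme is JNK3 in HepG2 lysates activated with interleukin-1beta and tumor necrosis factor alpha; ATP is 10 uM final.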
In general terms: Alpha assays give light when donor and acceptor beads are brought close together.

Assay [12] addresses 3',5'-cyclic-AMP phosphodiesterase 4B (Homo sapiens) (UniProt Q07343). Put plainly: qHTS Assay for Inhibitors of PDE-IV (AID 607; active = well fitted activation curve with a large enough effect in the main read-out, with a control signal flat, not every such curve was filed as active; also: % of control where 0% means no effect). In short, it runs like this:
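ACTOne HEK293 cells carry a modified cAMP-gated CNG channel and express endogenous PDE4; plated 1000 cells/well, compounds up to 22.9 uM final. Membrane-potential dye fluorescence (ex 535/em 590) was read; parental cells received 10 uM forskolin + 100 uM RO 20-1724.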

The target in assay [13] is Cytochrome P450 3A4 (Homo sapiens) (UniProt P08684). The assay can be described thus: qHTS Assay for Inhibitors and Substrates of Cytochrome P450 3A4 (AID 884). Also: potency is read from the fitted curve at half-maximal effect; nearly all actives have a fitted effect of over 50% in size. In short, it runs like this:
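Luminescent readout of luciferin produced by CYP3A4 (20 nM) dealkylation of Luciferin-PPXE, 25 uM (its KM). NADPH-driven reaction ran 60 min at RT after 10 min compound preincubation; data scaled to 57 uM ketoconazole as 100% inhibition.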

The target of assay [14] is Dual specificity protein kinase CLK4 (Homo sapiens) (UniProt Q9HAZ1). Put plainly: qHTS Assay for Inhibitors of CDC-like Kinase 4 (Kinase-Glo Assay) (AID 1770). Also: nearly all actives have a fitted effect of over 65% in size. Also: potency is read from the fitted curve at half-maximal effect. In short, it runs like this: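 Inhibition was judged from remaining ATP, measured by Ultra-Glo luciferase bioluminescence after Clk4 (25 nM) had acted on RS peptide at 1 uM ATP for 4.5 hours, room temperature.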

The target is the same in assay [15]. The assay can be described thus: qHTS Assay for Inhibitors of CDC-like Kinase 4 (ADP-FP Assay) (AID 1795). Also: nearly all actives have a fitted effect of over 60% in size. Also: potency is read from the fitted curve at half-maximal effect. Put shortly:
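Inhibition of ADP formation by 6.25 nM Clk4 is measured using 1 uM ATP and 100 uM RS repeat peptide over one hour. Produced ADP displaces a fluorescent tracer from antibody, lowering polarization.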

The target of assay [16] is Ubiquitin carboxyl-terminal hydrolase 1 (Homo sapiens) (UniProt O94782). The assay can be described thus: Inhibitors of USP1/UAF1: Pilot qHTS (AID 504865).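 Also: rhodamine fluorescence freed from ubiquitin-rhodamine substrate followed over time; top concentration of the series differs between compounds; % is scaled to controls: 0 for no effect and ±100 for the full control effect; nearly all actives have a fitted effect of over 35% in size.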 Put shortly: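 Kinetic fluorescence assay: 1nM USP1/UAF1, 15 min compound preincubation, then 150nM Ub-Rho; 480/540 nm.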
Assay [17] has as its target Rap guanine nucleotide exchange factor 4 (Homo sapiens) (UniProt Q8WZA2). The assay can be described thus: Confirmatory qHTS for agonist of cAMP-regulated guanine nucleotide exchange factor 4 (EPAC2) (AID 1645884).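 Also: nucleotide exchange releases bodipy-GDP from Rap1 and this lowers its fluorescence; % is scaled to controls: 0 for no effect and ±100 for the full control effect; nearly all actives have a fitted effect of over 65% in size.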
The nature of assay [18]: AP1 Signaling Pathway (AID 357; active = well fitted curve in either direction with a large enough effect, not every such curve was filed as active). The settings on record: ME-180 (cervical carcinoma) AP-1-bla reporter, EGF-induced, beta-lactamase ratio, 5 h; at 7.69 µM (top of the series) unless noted. Put shortly: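 Beta-lactamase reporter under AP-1 response element, ME-180 background. Stimulus: EC50 EGF. Compound exposure 5 h, 37 °C. Detection: CCF4, 2.5 h RT, 460/530 nm. Values: AC50 from titration.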

The target in assay [19] is Rap guanine nucleotide exchange factor 4 (Homo sapiens) (UniProt Q8WZA2). Put plainly: Confirmatory qHTS for antagonist of cAMP-regulated guanine nucleotide exchange factor 4 (EPAC2) (AID 1645885). Also: nearly all actives have a fitted effect of over 25% in size. Also: potency is read from the fitted curve at half-maximal effect.
Rap guanine nucleotide exchange factor 4 (Homo sapiens), sequence (Q8WZA2 whole entry, looked up): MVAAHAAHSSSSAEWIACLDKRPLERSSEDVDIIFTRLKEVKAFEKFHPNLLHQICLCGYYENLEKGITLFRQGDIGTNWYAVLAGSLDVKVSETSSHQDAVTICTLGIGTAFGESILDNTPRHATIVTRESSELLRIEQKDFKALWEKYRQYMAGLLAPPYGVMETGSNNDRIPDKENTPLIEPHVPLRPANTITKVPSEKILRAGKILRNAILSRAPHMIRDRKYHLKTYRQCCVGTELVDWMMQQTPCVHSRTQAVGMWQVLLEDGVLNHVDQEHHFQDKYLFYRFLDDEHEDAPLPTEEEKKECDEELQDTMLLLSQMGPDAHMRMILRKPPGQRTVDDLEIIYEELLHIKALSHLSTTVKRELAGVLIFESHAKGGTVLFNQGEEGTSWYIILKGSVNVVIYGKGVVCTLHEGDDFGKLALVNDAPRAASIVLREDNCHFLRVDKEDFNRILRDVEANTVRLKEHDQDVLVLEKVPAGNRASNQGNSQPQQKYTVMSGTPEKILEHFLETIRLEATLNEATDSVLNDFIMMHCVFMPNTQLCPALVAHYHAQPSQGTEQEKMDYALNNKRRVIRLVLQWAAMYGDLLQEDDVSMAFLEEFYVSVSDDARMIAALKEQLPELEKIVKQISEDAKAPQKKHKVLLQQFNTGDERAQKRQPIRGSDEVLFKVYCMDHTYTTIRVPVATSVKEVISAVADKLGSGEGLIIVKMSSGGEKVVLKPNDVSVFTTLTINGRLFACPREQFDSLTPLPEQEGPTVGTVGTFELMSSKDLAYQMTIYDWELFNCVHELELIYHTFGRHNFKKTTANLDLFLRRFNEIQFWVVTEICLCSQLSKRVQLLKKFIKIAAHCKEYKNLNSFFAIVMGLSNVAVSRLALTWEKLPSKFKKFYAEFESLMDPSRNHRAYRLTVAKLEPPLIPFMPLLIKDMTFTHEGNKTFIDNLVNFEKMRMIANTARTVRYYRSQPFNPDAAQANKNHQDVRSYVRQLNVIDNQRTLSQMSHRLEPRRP

Cytochrome P450 3A4 (Homo sapiens), sequence (P08684 whole entry, looked up): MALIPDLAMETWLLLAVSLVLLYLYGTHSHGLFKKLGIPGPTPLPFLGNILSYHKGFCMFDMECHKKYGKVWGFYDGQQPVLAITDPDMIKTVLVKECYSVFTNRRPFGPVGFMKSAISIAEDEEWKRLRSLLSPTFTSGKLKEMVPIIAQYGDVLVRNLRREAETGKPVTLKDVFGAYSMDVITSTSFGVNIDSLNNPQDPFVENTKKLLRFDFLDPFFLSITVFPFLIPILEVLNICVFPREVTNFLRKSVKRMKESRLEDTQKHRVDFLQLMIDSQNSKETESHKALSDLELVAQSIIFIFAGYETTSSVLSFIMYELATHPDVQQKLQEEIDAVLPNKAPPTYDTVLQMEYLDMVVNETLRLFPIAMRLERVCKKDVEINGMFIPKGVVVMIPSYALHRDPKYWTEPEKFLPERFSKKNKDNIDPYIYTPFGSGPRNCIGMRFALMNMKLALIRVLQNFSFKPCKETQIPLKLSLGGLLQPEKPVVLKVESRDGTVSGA
Glucocorticoid receptor (Homo sapiens), sequence (P04150 whole entry, looked up): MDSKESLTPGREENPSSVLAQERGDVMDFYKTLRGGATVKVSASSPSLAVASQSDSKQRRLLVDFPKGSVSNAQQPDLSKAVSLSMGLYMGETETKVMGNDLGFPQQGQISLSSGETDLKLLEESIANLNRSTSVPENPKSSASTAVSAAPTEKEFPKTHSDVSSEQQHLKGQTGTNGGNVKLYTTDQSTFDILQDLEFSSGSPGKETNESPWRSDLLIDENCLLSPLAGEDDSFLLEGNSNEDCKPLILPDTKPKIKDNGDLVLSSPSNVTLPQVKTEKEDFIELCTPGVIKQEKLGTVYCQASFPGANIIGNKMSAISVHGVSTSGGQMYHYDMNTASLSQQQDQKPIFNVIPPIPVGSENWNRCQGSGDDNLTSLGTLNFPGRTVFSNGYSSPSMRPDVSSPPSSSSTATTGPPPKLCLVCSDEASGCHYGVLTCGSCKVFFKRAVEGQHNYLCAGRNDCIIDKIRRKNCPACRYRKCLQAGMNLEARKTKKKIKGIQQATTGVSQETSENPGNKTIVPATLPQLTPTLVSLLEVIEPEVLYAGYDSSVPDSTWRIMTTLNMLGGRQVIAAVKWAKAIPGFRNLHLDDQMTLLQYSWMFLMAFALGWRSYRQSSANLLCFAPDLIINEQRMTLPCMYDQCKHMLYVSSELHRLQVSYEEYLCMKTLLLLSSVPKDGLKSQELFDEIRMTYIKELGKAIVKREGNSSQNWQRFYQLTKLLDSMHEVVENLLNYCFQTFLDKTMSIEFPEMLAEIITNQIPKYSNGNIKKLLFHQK
Dual specificity protein kinase CLK4 (Homo sapiens), sequence (Q9HAZ1 whole entry, looked up): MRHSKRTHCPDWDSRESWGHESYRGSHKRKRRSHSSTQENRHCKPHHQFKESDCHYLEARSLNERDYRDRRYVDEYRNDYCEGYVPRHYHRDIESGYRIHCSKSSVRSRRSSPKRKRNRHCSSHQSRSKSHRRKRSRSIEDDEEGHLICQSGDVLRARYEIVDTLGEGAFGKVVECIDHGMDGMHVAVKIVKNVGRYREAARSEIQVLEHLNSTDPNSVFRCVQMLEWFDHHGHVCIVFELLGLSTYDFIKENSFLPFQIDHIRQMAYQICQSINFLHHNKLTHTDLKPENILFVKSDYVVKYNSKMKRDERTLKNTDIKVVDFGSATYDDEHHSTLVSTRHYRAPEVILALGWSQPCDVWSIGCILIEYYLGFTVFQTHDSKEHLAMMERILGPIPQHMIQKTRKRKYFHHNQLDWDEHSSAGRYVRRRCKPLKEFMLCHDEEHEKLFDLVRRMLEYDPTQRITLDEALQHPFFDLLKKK
Lysosomal acid glucosylceramidase (Homo sapiens), sequence (P04062 whole entry, looked up): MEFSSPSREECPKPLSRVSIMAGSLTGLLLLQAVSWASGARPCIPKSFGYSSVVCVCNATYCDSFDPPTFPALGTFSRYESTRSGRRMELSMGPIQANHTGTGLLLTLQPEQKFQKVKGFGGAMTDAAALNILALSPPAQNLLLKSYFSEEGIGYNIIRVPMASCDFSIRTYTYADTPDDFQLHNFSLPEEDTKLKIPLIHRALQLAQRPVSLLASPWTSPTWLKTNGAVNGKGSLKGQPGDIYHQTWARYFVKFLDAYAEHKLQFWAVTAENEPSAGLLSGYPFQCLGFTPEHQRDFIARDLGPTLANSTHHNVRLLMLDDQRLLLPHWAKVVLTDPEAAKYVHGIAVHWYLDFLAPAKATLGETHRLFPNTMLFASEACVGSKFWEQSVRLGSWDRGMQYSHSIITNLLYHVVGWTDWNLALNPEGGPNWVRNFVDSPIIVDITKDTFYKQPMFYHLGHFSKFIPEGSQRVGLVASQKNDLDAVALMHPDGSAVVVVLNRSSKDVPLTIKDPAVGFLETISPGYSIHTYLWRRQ
Cytochrome P450 1A2 (Homo sapiens), sequence (P05177 whole entry, looked up): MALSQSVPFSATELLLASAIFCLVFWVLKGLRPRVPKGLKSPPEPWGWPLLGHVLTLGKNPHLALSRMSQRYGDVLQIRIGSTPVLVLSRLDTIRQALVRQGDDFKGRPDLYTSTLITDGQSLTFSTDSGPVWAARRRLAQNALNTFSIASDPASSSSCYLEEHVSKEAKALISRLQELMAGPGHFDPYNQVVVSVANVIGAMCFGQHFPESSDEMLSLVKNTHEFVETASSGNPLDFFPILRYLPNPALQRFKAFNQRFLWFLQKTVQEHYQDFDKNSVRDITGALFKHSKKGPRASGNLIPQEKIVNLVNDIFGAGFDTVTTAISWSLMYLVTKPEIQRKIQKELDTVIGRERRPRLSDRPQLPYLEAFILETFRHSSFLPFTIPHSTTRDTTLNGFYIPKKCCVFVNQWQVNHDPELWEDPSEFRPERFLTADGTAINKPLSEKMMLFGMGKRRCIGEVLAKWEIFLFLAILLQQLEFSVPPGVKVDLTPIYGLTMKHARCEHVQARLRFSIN
Rap guanine nucleotide exchange factor 3 (Homo sapiens), sequence (O95398 whole entry, looked up): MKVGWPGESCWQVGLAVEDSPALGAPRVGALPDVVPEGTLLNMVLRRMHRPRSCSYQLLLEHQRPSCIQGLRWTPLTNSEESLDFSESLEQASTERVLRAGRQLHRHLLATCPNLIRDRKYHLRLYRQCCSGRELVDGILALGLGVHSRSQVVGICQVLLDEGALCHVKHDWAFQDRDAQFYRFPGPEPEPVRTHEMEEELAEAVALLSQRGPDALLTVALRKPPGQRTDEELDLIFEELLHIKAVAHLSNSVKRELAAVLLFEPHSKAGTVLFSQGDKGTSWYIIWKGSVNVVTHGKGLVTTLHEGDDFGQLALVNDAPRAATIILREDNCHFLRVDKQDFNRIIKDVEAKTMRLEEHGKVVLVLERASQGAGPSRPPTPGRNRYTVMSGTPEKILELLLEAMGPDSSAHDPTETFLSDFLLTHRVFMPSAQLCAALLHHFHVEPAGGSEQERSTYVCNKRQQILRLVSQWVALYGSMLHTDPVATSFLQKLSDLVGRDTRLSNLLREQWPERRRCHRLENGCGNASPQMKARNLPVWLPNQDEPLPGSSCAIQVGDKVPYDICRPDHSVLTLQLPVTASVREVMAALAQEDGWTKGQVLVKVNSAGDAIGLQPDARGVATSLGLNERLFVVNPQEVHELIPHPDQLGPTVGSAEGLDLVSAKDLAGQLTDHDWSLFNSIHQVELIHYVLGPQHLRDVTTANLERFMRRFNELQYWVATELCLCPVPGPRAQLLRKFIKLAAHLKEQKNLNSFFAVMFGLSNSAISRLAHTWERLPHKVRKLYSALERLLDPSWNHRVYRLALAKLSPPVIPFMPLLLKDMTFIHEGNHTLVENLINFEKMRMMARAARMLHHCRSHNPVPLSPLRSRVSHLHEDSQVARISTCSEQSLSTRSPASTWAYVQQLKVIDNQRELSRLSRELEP

As for `COC(=O)C1=C(C)NC(C)=C(C(=O)OCCSc2ccccc2)[C@@H]1C`, the Potency in assay [1] is 0.794 µM (active); in assay [2], over 46 µM; in [3], over 46 µM. The Potency result in assay [4], in [6] and in assay [7] was “inactive” in each case. Besides, in [5], the result was inactive.
As to `COc1ccc(Oc2ncc3ncc(=O)n(Cc4ccc(F)cc4)c3n2)cc1`, the Potency in assay [8] is over 11.4 µM; in [2], over 9.22 µM; in assay [3], over 46 µM. In addition, the activity change, negative = inhibition in assay [9] was -10.2%. In addition, the activity, negative = inhibition in assay [10] was -0.377%. The Potency result in assay [11], in assay [6] and in assay [7] was “inactive” each time. Also, in assay [5], the outcome was inactive.
As for `COc1ccc(CNc2ncncc2-c2ccccc2C)c(OC)c1`, the Potency in assay [8] was over 11.4 µM; in assay [1], 10 µM (active); in [2], over 46 µM; in [3] it was over 46 µM; in assay [13], 0.398 µM (active). Also, the activity change, negative = inhibition in [9] is 5.66%. Besides, the activity, negative = inhibition in [10] was -4.15%. The Potency entry in assay [11], in [12], in assay [4], in assay [14], in assay [15] and in assay [16] was “inactive” throughout. For the same compound, the Potency result in assay [6], in [7] and in assay [17] was “inactive” throughout. For the same compound, in assay [5], the result was inactive.
As for `COc1cccc(-c2nccc(NCc3cccs3)n2)c1`, the Potency in assay [8] is over 11.4 µM; in assay [1] it was 0.2 µM (active); in assay [2], over 46 µM; in assay [3], over 46 µM; in assay [13] it was 5.01 µM (active); in [14], 8.91 µM (active). Further, the values for the Potency in assay [15] and in assay [19] were 10 µM (active) and 62.2 µM (active), respectively. The figures for the activity change, negative = inhibition in [18] and in assay [9] were -9.78% and 15.4%, respectively. Moreover, the activity, negative = inhibition in assay [10] is -0.369%. For the same compound, the Potency result in [11], in assay [12], in [4], in [7] and in [17] was “inactive” in each case. The result in assay [5] was inactive.
As to `COc1ccc(C(=O)N2CCC3(CCCN(c4cccc(-c5ccccc5)c4)C3)CC2)cc1`, the Potency in assay [8] was over 11.4 µM; in [3] it was over 46 µM. Further, in [18], the activity change, negative = inhibition was 11.7%. Also, the activity, negative = inhibition in assay [10] is 1.07%. Besides, the Potency entry in assay [11], in assay [12], in assay [6] and in assay [19] was “inactive” throughout. Besides, the result in [5] was inactive.
With `C=CC(C)(C)c1c2c(c(O)c3c(=O)c4ccc(O)c(O)c4oc13)C=CC(C)(C)O2`, the outcome in assay [5] was inactive. The Potency entry in assay [7] and in assay [17] was “inactive” throughout.
`COc1cccc(Cn2c(=O)c(-c3cccs3)nc3cnc(Nc4cccc(OC)c4)nc32)c1`: the Potency in assay [8] is over 11.4 µM; in [1], 2.51 µM (active); in assay [2] it was over 9.22 µM; in [3], over 46 µM. Moreover, in [18], the activity change, negative = inhibition was -17.2%. In assay [10], the activity, negative = inhibition was 26.3%. Also, the Potency entry in assay [11], in assay [4], in [6] and in assay [19] was “inactive” throughout. In addition, in assay [5], the outcome was inactive.
For `O=c1c(-c2ccc(F)c(F)c2)nc2cncnc2n1Cc1ccccc1Cl`, the Potency in [8] was over 11.4 µM; in assay [1], 5.01 µM (active); in assay [2], over 9.22 µM; in assay [3] it was over 46 µM. The activity change, negative = inhibition in [18] was 4.57%; in [9], -7.38%. Further, the activity, negative = inhibition in assay [10] is 9.03%. For the same compound, the Potency entry in assay [11], in [4], in assay [6], in assay [7] and in assay [17] was “inactive” in each case. For the same compound, in assay [5], the result was inactive.
